Screen size: about 350,000 compounds; about 9,900 (2.8%) were called active. Not shown: some 15% with an inconclusive outcome. Calls follow the shape of the dose curve; as a rule, active = well fitted activation curve with a large enough effect; inconclusive = small, poorly fitted or top-dose-only effect; inactive = no such curve, though single readings can be large or run the other way. The entries come from a sample that favours actives as a whole. A call without a number means that no potency is given here.
Potency is read from the fitted curve at half-maximal effect.

The nature of this experiment: A quantitative high throughput screen for small molecules that induce DNA re-replication in MCF 10a normal breast cells. Also: nearly all actives have a fitted effect of over 50% in size. The settings on record: MCF 10A DNA re-replication, Hoechst nuclear intensity, 48 h; series mostly up to 46.1 µM. From the text:
H Molecular Libraries Probe Production Network [MLPCN]
NIH Chemical Genomics Center [NCGC]
Assay Provider: Melvin DePamphilis, NICHD, NIH
Eukaryotic cells normally restrict genome duplication to once per cell division. When this process is aberrant, DNA re-replication occurs when cells reinitiate DNA replication before the first round of replication is complete. DNA re-replication induces the DNA damage response, arrests cell proliferation, and triggers apoptosis. The cell cycle components cyclin A, Cdt-1, Cdc6 and geminin are critical regulators of this process and their misregulation results in DNA re-replication in normal and cancer cells. To identify compounds that induce re-replication in normal cells, an image-based assay was used to measure DNA content of nuclei, as detected by the fluorescent DNA binding dye, Hoechst. Cell nuclei were imaged by a fluorescence scanning plate imager and compounds that induce DNA re-replication were identified by the increase of nuclei with elevated fluorescence intensity
For screening, 250 cells in 5 uL/well were dispensed into black clear 1536-well plates (Aurora) using a solenoid-based dispenser. Following transfer of 23 nL compound or DMSO vehicle by a pin tool, the plates were incubated 48 hr at 37 C and 5% CO2. After addition of 1 uL/well Hoescht stain, the plates were incubated 40 min at 37 C, 5% CO2 and total intensity of fluorescent objects (nuclei) were enumerated by an Acumen Explorer Ex3 (TTP LabTech) fluorescence scanning plate imager (405 nm excitation, 500-530 nm emission).
Keywords: NIH Roadmap, MLPCN, MLI, MLSMR, qHTS, NCGC, DNA replication, cancer
For `CNC[C@H]1Oc2c(NC(=O)C3CCCCC3)cccc2C(=O)N([C@H](C)CO)C[C@@H]1C`, the Potency result was “inactive”.
For `Cc1onc(-c2ccccc2Cl)c1C(=O)OCc1nnc(-c2ccccc2)o1`, the Potency result was “inactive”.
Then `O=C(c1nnc(-c2ccc(Cl)cc2)o1)C1CCCC1`, with “inactive”; and `CCN(CC)c1ccc(NC(=O)c2ccc(Cl)nc2)cc1`, with 5.8 µM (active).
Take `CCOc1cccc(/C=C/c2ccc3ccccc3n2)c1OC(C)=O`: the Potency was 23.1 µM (active).
Regarding `COC(=O)c1ccc(COc2ccc(/C=C/C(=O)c3ccc(OC)c(CSCC(=O)O)c3)cc2OC)cc1`, the Potency was 2.91 µM (active).
Then `CC(C)c1ccc(S(=O)(=O)N2CCN(C(C)C(=O)NC3CCCC3)CC2)cc1` (stereo unspecified), with “inactive”; and `COc1ccc(Br)cc1CN(C)C(=O)C1CC(=O)N(C2CCCC2)C1` (stereo unspecified), with “inactive”.
Then `O=C(c1cccnc1)N(Cc1ccccc1)C(=O)c1cccnc1`, with “inactive”.
The entry for `CC(OC(=O)Cc1ccc(F)cc1)C(=O)N1CCc2ccccc21` (stereo unspecified) is “inactive”; for `COc1cccc(/C=N/Nc2ncc(C(F)(F)F)cc2Cl)c1O` it is 1.46 µM (active).
As to `CC1CCC(CN2CCN=C2N(C)C)CC1` (stereo unspecified), the Potency result was “inactive”.
Then `CCOC(=O)c1ccccc1NS(=O)(=O)c1ccc(OC)cc1`, with 16.4 µM (active).
The entry for `O=C(NCCCN1CCOCC1)c1ccc2c(c1)N(Cc1cccc(F)c1)C(=O)c1ccccc1S2` is “inactive”.
Consider `Cc1cc(C)c2nc(N3CCCC3)c(C#N)cc2c1`, for which the Potency entry is “inactive”.
The figure for `CCCc1nc2c(c(=O)c3ccccc3n2C)c(=O)n1C1CCCCCC1` is 14.6 µM (active); for `CCN1CCN(CCNC(=O)c2ccc3c(c2)NC(=O)/C(=C\c2ccc(OC)c(OC)c2)S3)CC1` it is “inactive”; for `COc1ccc(S(=O)(=O)Nc2ccc3cn[nH]c3c2)cc1[N+](=O)[O-]` it is “inactive”.
On to `O=C(COC(=O)c1cc(S(=O)(=O)N2CCOCC2)ccc1F)NC1CC1`, for which the Potency entry is “inactive”.
Then `COc1cc(/C=N/O)ccc1OCc1ccc([N+](=O)[O-])cc1`, with “inactive”.
Then `C/C(=C\C(=O)c1cccnc1)Nc1ccc(C)c(C)c1`, with “inactive”; and `O=C(Cn1cnc2c(OCc3ccccc3)ncnc21)NCCCn1ccnc1`, with “inactive”; and `COC(=O)c1cc(C)sc1NC(=O)CC1Nc2ccccc2NC1=O` (stereo unspecified), with “inactive”.
The entry for `Nn1c(SCC(=O)Nc2ccc3c(c2)CCC3)nnc1C1CC1` is “inactive”; for `CC(=O)Nc1ccc(S(=O)(=O)NCCC(=O)N2CCN(c3ccccc3Cl)CC2)cc1` it is “inactive”.
For `CCOC(=O)C1CCN(c2ncnc3c2oc2ccc(Br)cc23)CC1`, the Potency is 20.6 µM (active).
Take `COc1cc(OC)cc(-c2c(-c3cccs3)c3cc(-c4ccc(OC)nc4)ccc3n2C)c1`: the Potency entry is “inactive”.
Regarding `NC(=O)c1c(NC(=O)c2ccccc2)sc2c1CCCC2`, the Potency is 18.4 µM (active).
On to `O=C(c1cc(=O)c2ccccc2o1)N1CCN(c2ccccc2)CC1`, for which the Potency result was “inactive”.
The entry for `CCOC(=O)CSc1ncc(-c2cccc(Cl)c2)cn1` is “inactive”.
As to `Cc1cccc(C)c1NC(=O)C(Cl)C(=O)c1ccccc1` (stereo unspecified), the Potency was 18.4 µM (active).
Then `N#Cc1c(-c2ccccc2)cc(-c2ccccc2)nc1SCC(=O)O`, with “inactive”.
The entry for `O=C(CN1C(=O)NC2(CCCCCC2)C1=O)NCc1ccc(F)cc1` is “inactive”.
Then `COc1ccccc1N(CCOc1ccccc1)S(=O)(=O)c1ccccc1`, with “inactive”; and `CCOC(=O)CSc1nnc(NC(=O)c2cccc(S(=O)(=O)N3CCCC3)c2)s1`, with “inactive”.
With `CCCSc1ccc([C@H]2N[C@@](Cc3ccccc3)(C(=O)OC)[C@H]3C(=O)N(C)C(=O)[C@@H]23)cc1`, the Potency entry was “inactive”.
For the compound `C/C(CC(=O)NCc1ccc(Cl)cc1)=N\NC(=O)COc1ccc(C)cc1Br`, the Potency was 5.8 µM (active).
Turning to `c1ccc(COc2ccccc2CNCc2cccnc2)cc1`, the Potency result is “inactive”.
`O=C(/C=C/c1ccc([N+](=O)[O-])o1)NNC(=O)c1ccc(F)cc1`: the Potency is 9.2 µM (active).
The entry for `Cc1cccc(NC(=O)c2ccc3c(=O)n(CC4CCCO4)c(=S)[nH]c3c2)c1` (stereo unspecified) is “inactive”.
Then `Nc1cc(=O)n(Cc2ccccc2)c(=O)n1Cc1ccccc1`, with “inactive”.
Take `CCCCc1ccc(NS(=O)(=O)c2cccc(C(=O)N3CCCN(C)CC3)c2)cc1`: the Potency result was “inactive”.
Regarding `Cc1nnc(SCC(=O)N2CCN(c3ccccc3)CC2)n1-c1ccccc1`, the Potency entry is “inactive”.
The entry for `CCCc1cc(=O)oc2cc(OCC(=O)Nc3ccc(CN4CCOCC4)cc3)c(Cl)cc12` is “inactive”.
Then `Cc1ccc(Cn2c(=N)c(S(=O)(=O)c3ccc(C)cc3)cc3c(=O)n4ccccc4nc32)cc1`, with 5.8 µM (active); and `COC(=O)c1sc(NC(=O)COC(=O)C2CCC2)c(C(=O)OC)c1C`, with “inactive”.
In the case of `COc1cc(NS(=O)(=O)c2ccc(N/C=C(\C=O)c3nc4cc(Cl)ccc4o3)cc2)nc(OC)n1`, the Potency was 20.6 µM (active).
On to `CCCN(CC(=O)Nc1ccccc1C)C(=O)c1ccc(OCC(=O)N2CCOCC2)c(OCC)c1`, for which the Potency result was “inactive”.
Then `Cc1cc(C(=O)COc2ccc(Br)cc2F)c(C)n1C1CC1`, with “inactive”; and `CCOC(=O)C1=C(CN2CCc3ccccc32)NC(=O)NC1c1cccc([N+](=O)[O-])c1` (stereo unspecified), with “inactive”.
The figure for `N=C1C(c2nc3ccccc3s2)=C(O)CN1NC(=O)c1ccc([N+](=O)[O-])cc1` is 3.66 µM (active).
Then `O=C(CN1C(=O)NC(Cc2c[nH]c3ccccc23)C1=O)Nc1ccccc1C(F)(F)F` (stereo unspecified), with “inactive”.
As for `O=C(NC1CCCCC1)c1ccc2c(=O)n(CC3CCCO3)c(=O)[nH]c2c1` (stereo unspecified), the Potency result is “inactive”.
For the compound `O=C(Nc1nc(-c2ccncc2)cs1)C1COc2ccccc2O1` (stereo unspecified), the Potency entry was “inactive”.
For `CCN(C[C@H]1N[C@@](CC)(C(=O)OC)[C@H]2C(=O)N(Cc3ccccc3)C(=O)[C@@H]12)S(=O)(=O)c1ccccc1`, the Potency entry is “inactive”.
In the case of `CC(C)(C)NS(=O)(=O)NC(=O)C1=C(N2CCCC2)COC1=O`, the Potency entry is “inactive”.
For the compound `O=C(NCc1ccc2c(c1)OCO2)c1cc([N+](=O)[O-])ccc1N1CCOCC1`, the Potency is 5.8 µM (active).
For the compound `COCC(=O)N=Nc1c(O)[nH]c2ccccc12`, the Potency entry is “inactive”.
Then `Cn1cc(CCC(=O)NCc2ccc3c(c2)OCO3)c2ccccc21`, with “inactive”.
`CC1CCCN(CC(=O)Nc2cc(Cl)ccc2Oc2ccccc2)C1` (stereo unspecified): the Potency was 18.4 µM (active).
The entry for `Cc1ccc2c(O)c(Cc3ccccc3)c(=O)[nH]c2n1` is “inactive”; for `O=C(COC(=O)c1cccnc1Cl)NC12CC3CC(CC(C3)C1)C2` it is “inactive”.
Regarding `Cc1ccc(S(=O)(=O)N(C)C)cc1NC(=O)C(C)OC(=O)c1ccc2ccccc2n1` (stereo unspecified), the Potency entry was “inactive”.
Then `Cn1c(CC(=O)NNC(=O)c2ccccc2F)nc2ccccc21`, with “inactive”; and `CCCCC[C@@H]1C=C(C(=O)O)[C@H](c2ccc(C#N)cc2)N1S(=O)(=O)c1ccc(C)cc1`, with “inactive”; and `O=C(COC(=O)c1ccccn1)NNC(=O)c1ccc(Br)cc1`, with “inactive”.
On to `Cc1ccc2c(N)c(C(=O)c3ccccc3)sc2n1`, for which the Potency result was “inactive”.
Then `CC(=O)c1cc(C#N)c(N2CCCCC2)nc1C`, with “inactive”; and `Cc1sc(NC(=O)C2=COCCO2)c(C#N)c1C`, with “inactive”.
Regarding `O=C(c1cnccn1)N1CCN(S(=O)(=O)c2cccc(Cl)c2)CC1`, the Potency result is “inactive”.
The entry for `COc1cccc2oc(CCc3ccccc3)cc(=O)c12` is “inactive”; for `C[C@H](CO)N1C[C@H](C)[C@@H](CN(C)Cc2ccc(-c3ccccc3)cc2)Oc2ccc(NC(=O)Cn3cnnn3)cc2C1=O` it is “inactive”; for `CCN(C(=O)CSc1cccc[n+]1[O-])c1ccccc1` it is “inactive”.
Regarding `O=C(OCC(=O)N1CCN(c2ccccc2)CC1)c1ccc([N+](=O)[O-])s1`, the Potency entry was “inactive”.
Then `CC(C)(C)OC(=O)C[C@H]1C/C=C\C[C@@H](CC(=O)N[C@H](CO)Cc2ccccc2)C(=O)NC[C@@H](c2ccccc2)OC1=O`, with “inactive”; and `CC(=O)Nc1ccc(NC(=O)COC(=O)c2ccccc2C(=O)c2ccccc2)cc1`, with “inactive”; and `O=C(N[C@@H]1C/C=C\C[C@@H](CC(=O)N(CCO)Cc2ccccc2)C(=O)N[C@H](Cc2ccccc2)COC1=O)OCC1c2ccccc2-c2ccccc21`, with “inactive”.
Regarding `O=C(CSc1nc2ccccc2[nH]1)Nc1nc(-c2ccccc2)c(-c2ccccc2)o1`, the Potency entry was “inactive”.
The entry for `COc1ccccc1N1CC(C(=O)NCCN2C(=O)S/C(=C\c3cccnc3)C2=O)CC1=O` (stereo unspecified) is “inactive”; for `COc1ccc(NC(=O)Nc2cccc3cccnc23)cc1` it is “inactive”.
As to `CCOC(=O)[C@H]1[C@H]2COc3cc(OC)ccc3[C@@H]2N2C(=O)CN(Cc3ccc(Cl)cc3)C(=O)[C@@]12C`, the Potency entry was “inactive”.
The entry for `CCNc1nc(NCC)nc(N/N=C/c2ccc(O)c(OC)c2)n1` is “inactive”; for `Cc1cc(NC(=O)CSc2nc3cc(Cl)ccc3c(=O)n2Cc2ccco2)no1` it is 18.4 µM (active).
Then `O=C1c2ccccc2C(=O)N1CCCCCCN1C(=O)c2ccccc2C1=O`, with “inactive”.
`Cc1cccc(OCc2nnc(SCc3nc4cc(C(F)(F)F)ccc4c(=O)[nH]3)o2)c1`: the Potency was 5.8 µM (active).
Then `Cn1nnnc1SCC(=O)Nc1sccc1C(N)=O`, with “inactive”; and `CC(=O)Nc1ccc(NC(=O)CN2CCCC(C)C2)c(Cl)c1` (stereo unspecified), with “inactive”.
Then `CC(=O)c1c(C)[nH]c(C(=O)OCC(=O)Nc2c(C)cccc2C)c1C`, with “inactive”.
Then `CCCCN(CC(=O)Nc1cccc(S(=O)(=O)N2CCCC2)c1)Cc1nc2ccccc2c(=O)[nH]1`, with “inactive”.
In the case of `COc1cc(C(=O)CCc2ccc3c(c2)OCO3)cc(OC)c1OC`, the Potency entry is “inactive”.
The figure for `COc1ccc(CNC(=O)Cc2ccc(-c3ccccc3)cc2)cc1OC` is 11.6 µM (active); for `CN(c1ccccc1)S(=O)(=O)c1ccc(Cl)c(C(=O)OCC(=O)NCc2ccco2)c1` it is “inactive”; for `CN(CC(=O)Nc1ccc(OC(F)F)cc1)S(=O)(=O)/C=C/c1ccccc1` it is “inactive”.
Regarding `Cc1ccc(-c2noc(-c3ccccc3C(=O)NCC3CCCO3)n2)cc1` (stereo unspecified), the Potency entry was “inactive”.
Turning to `CN(C)S(=O)(=O)c1ccc(C(=O)NCC2(N3CCOCC3)CCCCC2)cc1`, the Potency result is “inactive”.
Then `OCCN1CCN(CCO)C1=S`, with “inactive”; and `Nc1c(N(Cc2ccco2)C(=O)c2cccc(F)c2)c(=O)[nH]c(=O)n1Cc1ccccc1`, with “inactive”.
Take `CC(=O)Nc1ccc(-c2csc(NC=C3C(=O)OC(C)(C)OC3=O)n2)cc1`: the Potency result was “inactive”.
Then `CC(CNC(=O)Cn1cnc2c(OCc3ccccc3)ncnc21)c1ccccc1` (stereo unspecified), with “inactive”; and `Cc1c(Cl)cccc1NC(=O)CC1SC(=NCC2CCCO2)NC1=O` (stereo unspecified), with “inactive”.
Then `O=C(Nc1nnc(SCc2ccc(Cl)cc2Cl)s1)C1COc2ccccc2O1` (stereo unspecified), with 18.4 µM (active).

The values are drawn from PubChem BioAssay AID624296 (National Center for Advancing Translational Sciences (NCATS), 2012).
